Screen size: about 2,100 compounds; about 650 (31%) were called active. Inconclusive results (about 16%) are left out. The call rests on the fitted dose curve; in most records, active means well fitted inhibition curve with a large enough effect; inconclusive means small, poorly fitted or top-dose-only effect; inactive means flat fitted curve, though single readings scatter. The list shows a part of the results. A call without a number means that no potency is given here.
Potency means the concentration at half of the fitted maximal effect.

The nature of the experiment: qHTS for inhibitors of Vif-A3G interactions: Cherry picks. Further: nearly all actives have a fitted effect of over 80% in size. The note with it: HeLa A3G-eYFP + Vif (tagged APOBEC3G with the HIV-1 protein that degrades it), 24 h; Potency: eYFP fluorescence increase; series mostly up to 36.9 µM. The method in brief:
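HeLa cells stably expressing A3G-eYFP and Vif, cultured overnight then exposed to compounds at several concentrations for 24 hours at 37 C, 5% CO2; cellular yellow fluorescence (488 nm ex, 500-530 nm em) imaged on Acumen, MG132 positive control.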
In general terms: In qHTS, concentration-response curves come from the screen itself.
Take `C1=Cc2ccccc2/C1=C\c1cc2c3c(c1)CCCN3CCC2`: the Potency is 18.4 µM (active).

For `CN(C)c1ccc(/C=C/c2ccnc3c(Cl)cccc23)cc1`, the Potency was 23.1 µM (active).

Take `Cc1ccc(-c2cn3nc(-c4ccccc4)c(-c4ccccc4)nc3n2)cc1`: the Potency was 20.6 µM (active).

With `Cc1cc(C)c2nc(SCC(=O)N3CC(=O)Nc4ccccc43)c(C#N)cc2c1`, the Potency was 12.5 µM (active).

For the compound `CC(C)(C)NCC(=Cc1ccccc1)C(=O)c1ccccc1`, the Potency entry was “inactive”.

As for `CC(=O)Nc1ccc(C2=CC(=O)C[C@H](c3ccc(Cl)cc3)C2)cc1`, the Potency was 18.4 µM (active).

`CCOC(=O)N1CCC(Nc2nc3ccccc3nc2NS(=O)(=O)c2ccc(Cl)cc2)CC1`: the Potency entry was “inactive”.

Regarding `CC(/C=N/NC(=O)c1cc(-c2ccccc2)nc2ccccc12)=C\c1ccco1`, the Potency result was “inactive”.

For the compound `Cc1ccc(NC(=O)c2ccc([N+](=O)[O-])s2)cc1S(=O)(=O)N1CCOCC1`, the Potency entry is “inactive”.

In the case of `CSc1ccc(C2NC(=O)c3ccccc3N2)cc1` (configuration not stated), the Potency result was “inactive”.

Turning to `c1ccc2[nH]c(NN=C3CCCCCC3)nc2c1`, the Potency result is “inactive”.

As for `CCOC(=O)c1cc2n(c1/N=C/N(C)C)-c1ccccc1C2=O`, the Potency was 20.6 µM (active).

Consider `CC(=O)Nc1cccc(-c2ccnc3c2CC(C(=O)NCc2ccco2)O3)c1` (configuration not stated), for which the Potency entry was “inactive”.

Regarding `COc1ccccc1-c1cc(NC=O)c2ncc(-c3cccc(C(=O)N(C)C)c3)n2c1`, the Potency result was “inactive”.

`COc1ccc(OC)c(Nc2nc(-c3ccncc3)nc3ccccc23)c1`: the Potency result is “inactive”.

As to `CCCC1=[N+](CC(=O)c2ccc(Br)cc2)CCn2cccc21`, the Potency result was “inactive”.

Consider `O=Cc1s/c(=N\S(=O)(=O)c2ccccc2)n(CCCCl)c1Cl`, for which the Potency entry is “inactive”.

For `COc1ccc(-c2ccc3c(c2)S(=O)(=O)c2cccc(C(=O)NCCOc4ccccc4)c2C3=O)cc1OC`, the Potency is 12.5 µM (active).

With `COc1ccccc1NS(=O)(=O)c1cc([N+](=O)[O-])ccc1N/N=C/c1c[nH]c2ccccc12`, the Potency is 16.4 µM (active).

`O=C(Cc1n[nH]c(=O)c2ccccc12)OCC(=O)c1ccc2c(c1)OCCO2`: the Potency result was “inactive”.

As to `Cn1nnnc1SCCNCc1cc(Br)ccc1OCc1ccccc1Cl`, the Potency entry was “inactive”.

In the case of `CCOc1ccccc1NC(=O)Cn1nnc(C(=O)NCc2cccs2)c1N`, the Potency result was “inactive”.

Consider `CCCN1C=CC(=CC=C(C#N)C#N)C=C1`, for which the Potency is 15.8 µM (active).

For the compound `O=S(=O)(Nc1nc2ccccc2nc1N1CCN(c2ccccc2)CC1)c1ccc(F)cc1`, the Potency result was “inactive”.

For the compound `CCOC(=O)c1cnc(-n2nc(C)cc2C)nc1NNc1cc(C)nc(-c2ccccc2)n1`, the Potency entry was “inactive”.

In the case of `Cc1nc(-c2ccc(Cl)cc2)sc1C(=O)NN`, the Potency result is “inactive”.

With `O=C(c1[nH]c(C(F)(F)F)nc1-c1ccccc1)N1CCN(c2cccc(C(F)(F)F)n2)CC1`, the Potency result was “inactive”.

For the compound `CC(C)(C)n1ncc2c(=O)n(CC(=O)NCc3ccc(F)cc3)cnc21`, the Potency entry was “inactive”.

Take `CC1(C)Cc2nc3sc4c(SCC(=O)NCc5ccco5)ncnc4c3cc2CO1`: the Potency entry is “inactive”.

In the case of `Nc1c(C(=O)N/N=C/c2cccnc2)oc2nc(-c3ccccc3)cc(-c3ccco3)c12`, the Potency was 5.8 µM (active).

Consider `CC1CC(C)CN(CC(=O)c2c[nH]c3ccccc23)C1` (configuration not stated), for which the Potency was 18.4 µM (active).

`Cc1cc(C)nc(-n2nc(C)cc2NC(=O)c2ccc(F)cc2F)n1`: the Potency entry is “inactive”.

In the case of `O=C1/C(=C/c2ccc(N3CCCC3)cc2)NC(=S)N1C1CC1`, the Potency is 3.66 µM (active).

As to `CN1/C(=C\C=C2/SC(=S)N(CC(=O)O)C2=O)C(C)(C)c2ccccc21`, the Potency was 1.3 µM (active).

`CC(C)C1C(=O)N(Cc2cn(CCC3OCCCO3)nn2)CCS(=O)(=O)N1Cc1ccc(-c2cccc(CO)c2)cc1` (configuration not stated): the Potency result was “inactive”.

As to `CCOc1ncccc1C(=O)OCc1ccc(C(=O)OC)cc1`, the Potency entry was “inactive”.

`N#C/C(=C\c1ccc(-c2ccc(F)cc2F)o1)c1nc2ccccc2[nH]1`: the Potency is 20.6 µM (active).

As for `CCOc1ccc(CN2C(=O)c3ccccc3Sc3ccc(C(=O)O)cc32)cc1`, the Potency result is “inactive”.

Consider `COc1cc(/C=C2\SC(=Nc3ccccc3)NC2=O)cc(Cl)c1O`, for which the Potency is 20.6 µM (active).

Consider `CCCCCCc1cc2cc(-c3nnc(-c4ccccc4)o3)c(=O)oc2cc1O`, for which the Potency is 1.58 µM (active).

With `Cc1c2ccccc2nc2c(F)c(NC(C)C)c(F)c(F)c12`, the Potency was 10.3 µM (active).

As for `Nc1c(C(=O)Nc2ccccc2F)sc2nc(-c3ccco3)ccc12`, the Potency is 23.1 µM (active).

For the compound `CCCSc1ncc(Cl)c(C(=O)Nc2sc3c(c2C(N)=O)CCCC3)n1`, the Potency is 11.6 µM (active).

`COc1ccc2cc(C(=O)C3CCCN(Cc4ccccn4)C3)ccc2c1` (configuration not stated): the Potency entry is “inactive”.

With `O=C(N/N=C/c1ccc(Cl)cc1)c1cc2c(s1)-c1ccccc1CC2`, the Potency entry is “inactive”.

Consider `CCN1C(=S)SC(=O)C1=C1C=C(C)N(Cc2ccco2)C(C)=C1`, for which the Potency is 14 µM (active).

Consider `COc1ccc(-c2cnc3c(c2)CCC3(C#N)C#N)cc1`, for which the Potency entry is “inactive”.

As for `O=[N+]([O-])c1cc(Cl)c2cccnc2c1O`, the Potency entry is “inactive”.

With `Cc1ccc(S(=O)(=O)N2CCCCC2)cc1NC(=O)Cn1ncc(Cl)c(Cl)c1=O`, the Potency entry was “inactive”.

Consider `O=C1S/C(=C/c2ccc(N3CCOCC3)o2)C(=O)N1Cc1ccc(F)cc1`, for which the Potency was 2.8 µM (active).

Turning to `CCOC(=O)Cc1ccc(Nc2nc3cc(-c4sccc4C)sc3c(=O)n2C)cc1`, the Potency entry is “inactive”.

In the case of `CCn1cc2nc(SCC(=O)Nc3ccc(C)cc3C)n(Cc3ccc(C)cc3)c(=O)c2n1`, the Potency entry was “inactive”.

Take `Cc1ccc(NC(=O)Cn2ncc(Cl)c(Cl)c2=O)cc1S(=O)(=O)N1CCCCC1`: the Potency result is “inactive”.

On to `C=CCNC(=S)N/N=C/c1ccc(C)cc1C`, for which the Potency result is “inactive”.

Regarding `COc1cc2c(cc1OC)C(C)N(C(=O)c1cc(Cl)nc(Cl)c1)CC2` (configuration not stated), the Potency entry was “inactive”.

In the case of `S=C(Nc1cccc2ccccc12)NN1CCCCCC1`, the Potency result is “inactive”.

`CCOC(=O)c1ccc(NC(=O)CSc2nc(-c3cccs3)cc(C(F)(F)F)c2C#N)cc1`: the Potency is 20.6 µM (active).

As for `COc1ccc(-n2nnnc2-c2cccc(OC)c2)cc1`, the Potency result is “inactive”.

Take `COc1cc(/C=C2\COC/C(=C\c3cc(OC)c(OC)c(OC)c3)C2=O)cc(OC)c1OC`: the Potency result was “inactive”.

For `COc1ccc(-c2cc(NC=O)c3ncc(-c4ccc(C(C)=O)cc4)n3c2)cc1OC`, the Potency result was “inactive”.

Consider `Cc1nc(CSc2nsc(/C=C/N(C)C)c2C#N)cs1`, for which the Potency result is “inactive”.

On to `O=C1c2ccccc2C(=O)c2cc(N3CCCCC3)ccc21`, for which the Potency is 7.9 µM (active).

With `C=CCN1C(=O)/C(=C\C=C2\N(C)c3ccccc3C2(C)C)SC1=S`, the Potency is 0.651 µM (active).

With `CCC(=O)NC(=S)Nc1cccc(Cl)c1N1CCCC1`, the Potency result is “inactive”.

As for `O=C(NC(=S)N1CCc2ccccc21)c1ccco1`, the Potency result was “inactive”.

`CN1CCN(c2nc3ccccc3nc2NS(=O)(=O)c2ccc(Br)cc2)CC1`: the Potency entry is “inactive”.

`O=C(Nc1ccc(Cl)cc1)Nc1ccon1`: the Potency entry was “inactive”.

Regarding `CN(C)c1ccc(/C=C/c2nccc3ccccc23)cc1`, the Potency was 23.1 µM (active).

As for `O=C(COc1ccccc1-c1ccccc1)NN=C1CCCC1`, the Potency entry is “inactive”.

`COc1ccc(N2CC(C(=O)N/N=C/c3ccc(C)cc3)CC2=O)cc1` (configuration not stated): the Potency entry is “inactive”.

Consider `N#CCc1ccc(NC(=O)/C=C/c2ccc([N+](=O)[O-])o2)cc1`, for which the Potency was 8.2 µM (active).

`COc1ccc(NC(=O)c2c(Cl)n(C)c3ccccc23)cc1`: the Potency entry is “inactive”.

In the case of `CC(C)=CCn1c2ccc(NC(=O)NCc3ccc(F)cc3)cc2c(=O)n1C`, the Potency result is “inactive”.

For the compound `Cc1ccc(O)c(Nc2c3ccccc3nc3ccccc23)c1`, the Potency result is “inactive”.

As to `CCC(=Nc1ccccc1O)C1=C(O)CC(c2ccccc2)CC1=O` (configuration not stated), the Potency result is “inactive”.

With `CN1C(=O)/C(=C/c2ccccc2OCc2ccc(F)cc2)N(C)C1=S`, the Potency is 23.1 µM (active).

On to `CC1=C(n2nnc3ccccc32)C(c2ccccc2)C(C#N)=C(N)O1` (configuration not stated), for which the Potency result was “inactive”.

In the case of `CCOc1ccc(C(=O)COC(=O)Cc2n[nH]c(=O)c3ccccc23)cc1`, the Potency result is “inactive”.

On to `COc1ccc2nc(SCC(=O)Nc3ccc4sc(C)nc4c3)c(C#N)cc2c1`, for which the Potency was 20.6 µM (active).

Regarding `O=S(=O)(Nc1nc2ccccc2nc1N1CCc2ccccc2C1)c1ccc(Br)cc1`, the Potency result was “inactive”.

As for `Cc1ccc2nc(SCC(=O)Nc3ccc4sc(C)nc4c3)c(C#N)cc2c1`, the Potency is 18.4 µM (active).

Turning to `CSc1nsc(/C=C/Nc2ccc(F)cc2)c1C#N`, the Potency result is “inactive”.

As to `C=CCN1C(=O)C2(NNc3ccccc3O2)c2ccccc21` (configuration not stated), the Potency was 12.5 µM (active).

As to `Cc1ccc(Cc2c(C3CCCCC3)nc3ccc(C)cn23)cc1`, the Potency entry was “inactive”.

Regarding `COc1ccc(C(=O)Nc2cc(C(C)=O)c(/C=C/N(C)C)oc2=O)cc1`, the Potency was 15.8 µM (active).

For `N#Cc1c(NC(=O)/C=C/C(=O)O)sc2c1CCN(Cc1ccccc1)C2`, the Potency result was “inactive”.

Regarding `Cc1sc2ncnc(SCC(=O)NC(C)(C)C)c2c1C`, the Potency entry was “inactive”.

As for `N#C/C(=C/c1ccc(N2CCCCC2)o1)c1cccc(F)c1`, the Potency was 8.2 µM (active).

For `CCn1c(=O)c2cc(C(=O)NCCCOC)sc2c2ccccc21`, the Potency result was “inactive”.

`Cc1ccc(-c2cc(C(=O)N/N=C/c3c[nH]c4ccccc34)[nH]n2)cc1`: the Potency entry was “inactive”.

For the compound `Cc1cc(C)c(N2C(=O)CC(Sc3ccccc3N)C2=O)c(C)c1` (configuration not stated), the Potency result is “inactive”.

Take `CN(C)/C=N/C1=C(C#N)C(c2cccs2)c2ccc3ccccc3c2O1` (configuration not stated): the Potency entry was “inactive”.

With `O=C1/C(=C\c2cc([N+](=O)[O-])ccc2O)SC(=S)N1Cc1ccc(Cl)cc1`, the Potency is 18.4 µM (active).

For `NNC(=O)c1oc2nc(-c3ccccc3)cc(-c3ccco3)c2c1N`, the Potency was 20.6 µM (active).

On to `CN(C)CCN(C(=O)/C=C/c1cccs1)c1nc2c(F)cc(F)cc2s1`, for which the Potency result is “inactive”.

In the case of `COc1ccc(/C=c2\s/c(=C/C(=O)c3ccc(C)cc3)[nH]c2=O)c(OC)c1`, the Potency was 20.6 µM (active).

On to `COc1ccc(NC(=O)/C(C#N)=C/C=C/c2ccco2)cc1`, for which the Potency entry is “inactive”.

Consider `CC(CC(=O)Nc1ccc2c(c1)c(=O)n(C)n2Cc1ccc(F)cc1)c1ccccc1` (configuration not stated), for which the Potency entry is “inactive”.

Consider `CCNc1ccc(Br)cc(C(=O)/C=C/c2ccc3c(c2)OCO3)c1=O`, for which the Potency was 18.4 µM (active).

Consider `COc1ccc(C(=O)c2ccc(OC)c(OC)c2OC)cc1`, for which the Potency result is “inactive”.

In the case of `O=C(c1cc([N+](=O)[O-])ccc1N1CCCCC1)N1CCc2ccccc21`, the Potency entry was “inactive”.

Consider `S=C(NC1CCCCC1)N(CCc1ccccc1)CCc1ccccc1`, for which the Potency result is “inactive”.
